PubChem BioAssay (NCI)
The panel holds about 79,000 compounds, 15% with a hit somewhere; the sample as a whole holds those more often. Rule as the data show it: active = growth inhibition above about 70%; inactive = the rest. Where a SMILES comes first, the peptide text is derived from it. The star is where a group is joined. Cbz = O=C(OCc1ccccc1)*; Bn = c1ccc(C*)cc1

Key:
[1] = NCI Yeast Anticancer Drug Screen. Data for the rad50 strain (AID 155);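 also: 0% = growth of vehicle-only cultures of the same strain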; conditions: S. cerevisiae rad50 strain growth inhibition; at 50.0 µM; stronger effect = higher value
Procedure, shortened: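 Genetically altered yeast (DNA repair pathway); compound treatment; growth inhibition vs vehicle ctrl.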

[2] = NCI Yeast Anticancer Drug Screen. Data for the mec2-1 strain (AID 157); conditions: S. cerevisiae mec2-1 strain, at 50.0 µM, stronger effect = higher value
Procedure, shortened: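 Each compound was tested on mec2-1 yeast, a strain altered in DNA damage repair or cell cycle control. Growth inhibition is reported relative to vehicle.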

[3] = NCI Yeast Anticancer Drug Screen. Data for the sgs1 mgt1 strain (AID 161);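 also: 0% = growth of cultures given vehicle only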; conditions: S. cerevisiae sgs1 mgt1 strain, at 50.0 µM, stronger effect = higher value
Procedure, shortened: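 Mutant yeast exposed to compound; growth scored against vehicle-only wells.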

[4] = NCI Yeast Anticancer Drug Screen. Data for the cln2 rad14 strain (AID 165);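 also: 0% = growth equal to vehicle treated cultures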; conditions: S. cerevisiae cln2 rad14 strain, at 50.0 µM, stronger effect = higher value
Procedure, shortened: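 Test compounds were added to cln2 rad14 yeast cultures; inhibition of growth was then determined by comparison with vehicle treatment.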

[5] = NCI Yeast Anticancer Drug Screen. Data for the bub3 strain (AID 167); conditions: S. cerevisiae bub3 mutant strain, at 50.0 µM, stronger effect = higher value
Procedure, shortened: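 Yeast carrying a defined mutation is treated with each compound, and growth is compared with that of vehicle-exposed cells to give inhibition.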

[6] = NCI Yeast Anticancer Drug Screen. Data for the mlh1 rad18 strain (AID 175); conditions: S. cerevisiae mlh1 rad18 strain growth inhibition; at 50.0 µM; stronger effect = higher value
Procedure, shortened: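 Inhibition values reflect reduced growth of mutant yeast versus vehicle-treated controls following compound exposure; the mutations affect DNA damage repair.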

Measured: growth inhibition

COc1ccc(C(Br)C(Br)C(=O)C(C)(C)C)cc1 (stereo unspecified)
inactive: [1] -2.95% | [2] 8.75% | [3] 6.2% | [4] -21.6% | [5] 31.6% | [6] 30.4%

O=C1NCCCC1CCO (stereo unspecified)
inactive: [1] -8.35% | [2] -3.65% | [3] -7.95% | [4] -3.65% | [5] 5.5% | [6] -3.85%

CC(=O)CCc1cccc([N+](=O)[O-])c1
inactive: [1] -17.6% | [2] -5.1% | [3] -14.5% | [4] -6.85% | [5] -0.15% | [6] -7.25%

COc1cc2c(cc1OC)C(O)C(O)(CO)C(C(=O)O)C2c1cc(OC)c(OC)c(OC)c1 (stereo unspecified)
inactive: [1] 24.4% | [2] -10.3% | [3] 12.1% | [4] 18.2% | [5] 25.1% | [6] 22.7%

CCc1cc2c(ccc3ccccc32)c2c1CCC2
inactive: [1] -11.6% | [2] -11.7% | [3] -1.8% | [4] -17.1% | [5] 5.3% | [6] 1.6%

CC(=O)c1cc2ccccc2n(O)c1=N
inactive: [1] -32.9% | [2] -10.8% | [3] -24% | [4] 17.1% | [5] -15.2% | [6] -17.3%

COc1c2ccoc2nc2c(O)c3c(c(CC=C(C)C)c12)OCO3
inactive: [1] -6.65% | [2] -7% | [3] -4.7% | [4] 16.2% | [5] -4.9% | [6] -2.95%

O=C(O)c1[nH]c2c(=O)[nH]c(=O)[nH]c2c1Br
inactive: [1] 5.25% | [2] -2.8% | [3] -15.9% | [4] -4.35% | [5] 2.15% | [6] 15%

C=C(C)C1CC/C(C)=C/CC[C@]2(C)O[C@H]2CC/C(COC(C)=O)=C\[C@@H]1O (stereo partly specified)
inactive: [1] -7.9% | [2] -8.7% | [3] 2.2% | [4] 3.65% | [5] -18.6% | [6] -54.6%

CCO/C(=C/[S+](C)C)c1ccccc1
inactive: [1] 0.55% | [2] -4.4% | [3] -19.9% | [4] 2.95% | [5] 9.3% | [6] 5.35%

CC(=O)OC1COC([n+]2cccc(C(N)=O)c2)C(OC(C)=O)C1OC(C)=O (stereo unspecified)
inactive: [1] -36.5% | [2] -22.7% | [3] -25.9% | [4] -32.6% | [5] -9.95% | [6] -20%

NC(=O)N/N=C1\CCn2cccc21
inactive: [1] -10.8% | [2] 1% | [3] -3.25% | [4] -2.2% | [5] 1.1% | [6] -5.1%

O=C(c1ccccc1)c1ccc(Cl)c(Cl)c1
inactive: [1] -5.3% | [2] -23.3% | [3] 2.05% | [4] -55.5% | [5] 6.65% | [6] -8.05%

CCOC(=O)C1C(c2cc(OC)c(OC)c(OC)c2)c2cc3c(cc2OC1(C)N1CCCC1)OCO3 (stereo unspecified)
inactive: [1] 7.15% | [2] -0.45% | [3] -12.3% | [4] 20.5% | [5] 1.55% | [6] 22.1%

CCN(CC)CCC(O)(c1cccc(Cl)c1)C1CCCCC1 (stereo unspecified)
inactive: [1] -1.4% | [2] -6.25% | [3] -3.1% | [4] -68% | [5] -7.95% | [6] -7.25%

CC(C)C(NC(=O)C(CSCc1ccccc1)NC(=O)OCc1ccccc1)C(N)=O (stereo unspecified) (Cbz-Cys(Bn)-Val-NH2; configuration not given here)
inactive: [1] 8.8% | [2] 16.1% | [3] 1.6% | [4] -3.65% | [5] -0.9% | [6] 30.6%

Cc1cnc(-c2ccccc2)o1
inactive: [1] 8.7% | [2] 5.4% | [3] -4.8% | [4] 3.9% | [5] 0.9% | [6] -12.7%

CC(=O)N/N=C/c1cccc([N+](=O)[O-])c1
inactive: [1] -6.25% | [2] 5.15% | [3] -4.55% | [4] -35.8% | [5] -19.9% | [6] -7.9%

CC1=CC(=O)C(C(C)C)=CC1=O
inactive: [1] -9.55% | [2] 7.25% | [3] -4.25% | [4] 22.6% | [5] 4.7% | [6] 0.5%

NC(=S)N/N=C/C1=C(Cl)c2ccccc2C1
inactive: [1] 7.45% | [2] 6.5% | [3] 1.15% | [4] -4.45% | [5] -2.55% | [6] 13.2%

O=C(/C=C/c1ccc(O)cc1)OC[C@@H](O)COC1OC(CO)C(O)C(O)C1O (stereo partly specified)
inactive: [1] -5.8% | [2] -5.05% | [3] -4.35% | [4] 6.8% | [5] 8.2% | [6] -3.65%

CCOC(=O)NC(C)(C)CN(CCO)C(=O)OCC
inactive: [1] -5.9% | [2] -3.4% | [3] 1.4% | [4] -4.9% | [5] -21.9% | [6] -8.7%

COc1cccc(/C=C2\SC(=S)N(/C=C3\C(=O)Oc4ccccc4C3=O)C2=O)c1O
inactive: [1] 12.2% | [2] 40.1% | [3] 59% | [4] 50.6% | [5] 12.8% | [6] 23.6%

Cc1cccc(N=Cc2ccc(Cl)cc2Cl)c1C
inactive: [1] 34.6% | [2] 20.1% | [3] 26.7% | [4] 28.6% | [5] 19% | [6] 31.6%

C=CS(=O)CCCCCCC (stereo unspecified)
inactive: [1] 25.1% | [2] -1.3% | [3] -13.9% | [4] -68.5% | [5] 4.45% | [6] -34.4%

Clc1ccc(-c2cc3ccccc3[nH]2)cc1
inactive: [1] 23.9% | [2] -3.3% | [3] -1.25% | [4] -32.4% | [5] 2.4% | [6] -5.05%

O=[N+]([O-])c1ccccc1S(=O)(=O)NC1c2ccccc2Oc2ccccc21
inactive: [1] 31.9% | [2] 28.3% | [3] 19.4% | [4] 2.75% | [5] -0.8% | [6] 43.6%

COc1ccc(C2S/C(=C\c3ccccc3)C(=O)N2NC(=O)Cc2ccccc2)cc1 (stereo unspecified)
inactive: [1] -12.8% | [2] -54.2% | [3] -7.5% | [4] -69.7% | [5] -18.6% | [6] -12%

Cc1ccc(N(C)c2cc(=O)n(C)c(=O)[nH]2)cc1C
inactive: [1] 14.4% | [2] 16.2% | [3] 10.3% | [4] 28.3% | [5] 12.4% | [6] 14.4%

NC1=C(O)C(=O)C(c2cccc(O)c2)O1 (stereo unspecified)
inactive: [1] -8.1% | [2] -10.1% | [3] 7.9% | [4] -5.05% | [5] 3.2% | [6] 8.45%

Cc1nnc(N)s/c1=N/O
inactive: [1] 7.5% | [2] 4.6% | [3] 2.45% | [4] -5.55% | [5] 3.15% | [6] -11.6%

CCCc1[nH]n(-c2cccc([N+](=O)[O-])c2)c(=O)c1N=Nc1ccc(Cl)cc1
inactive: [1] 40.9% | [2] 24.1% | [3] 21.5% | [4] 20.9% | [5] -2.5% | [6] 26.9%

CC1C(=O)OC(=O)C1C (stereo unspecified)
inactive: [1] -11.2% | [2] -6.2% | [3] 11.5% | [4] 4% | [5] -4.6% | [6] 8.8%

O=C1OC2c3ccccc3C3CC(=O)C2C13 (stereo unspecified)
inactive: [1] 10.2% | [2] -5.7% | [3] 9.35% | [4] 6.25% | [5] 1.25% | [6] 7.65%

NC(=O)c1nc(C2OC(CO)C(O)C2O)cs1 (stereo unspecified)
inactive: [1] -0.7% | [2] -1.2% | [3] -2.25% | [4] -27.9% | [5] 6.75% | [6] 0.15%

C=C1CCCC(C)(C)C1CC/C(C)=C/CC/C(C)=C/CO (stereo unspecified)
inactive: [1] -0.75% | [2] -1.45% | [3] 12.7% | [4] 8.4% | [5] 8.75% | [6] 12.1%

O=C1Nc2ccccc2C1O (stereo unspecified)
inactive: [1] 7.15% | [2] 3.3% | [3] -37.5% | [4] -17.7% | [5] 11.1% | [6] -4.2%

O=C(c1ccccc1)c1cc(Cl)ccc1NCC(O)COc1ccc(Cl)cc1 (stereo unspecified)
inactive: [1] -12.8% | [2] 7.05% | [3] -33% | [4] -12.6% | [5] -0.45% | [6] -10.1%

O=C(NNC(=O)c1cccc(F)c1)c1cccc(F)c1
inactive: [1] -20.6% | [2] -8.1% | [3] -13.3% | [4] 18.9% | [5] -6.4% | [6] -1.75%

CC(C)CC1NC(=O)OC1=O (stereo unspecified)
inactive: [1] 6.7% | [2] 0.9% | [3] -9.7% | [4] -17.6% | [5] 1.25% | [6] 0.35%

O=[N+]([O-])c1ccccc1S(=O)(=O)c1cc(Cl)cc2c1NCCC2
inactive: [1] 16.8% | [2] 0.15% | [3] 26.8% | [4] 9.15% | [5] 38.8% | [6] 30.9%
